{"source": "PubChem BioAssay AID488920", "about": "(Sanford-Burnham Center for Chemical Genomics, 2010)", "note": "Unmarked numbers belong to inactive results. Rule as the data show it: active = IC50 below about 3 µM; inactive = the rest.", "data": [{"assay": "luminescent readout interference, potency – biochemical, luminescence, artefact control for SENP inhibitor project, dose response (AID 488920)", "conditions": "luminescence interference counterscreen, spectral interferers", "units": {"IC50": "µM"}, "values": [{"smiles": "CCC(C)NC(=O)c1c(N)n(CCCOC)c2nc3ccccc3nc12", "note": "(stereo not drawn)", "IC50": "> 5"}, {"smiles": "CCOC(=O)c1c(NS(=O)(=O)c2ccccc2)n(CCCOC)c2nc3ccccc3nc12", "IC50": "> 5"}, {"smiles": "COc1cc2c(cc1OC)-c1c(OC)c(OC)cc3c1C(C2)N(C)CC3", "note": "(stereo not drawn)", "IC50": "> 5"}]}]}
